From PubChem BioAssay AID1159580 (chemical genetic matrix, 2015)
Where “and” joins values, the source holds several entries; their conditions need not be identical. Equal values may be shown once. In all, about 5,500 compounds went through this assay and about 2,000 (36%) were called active. About 18% were inconclusive and are not listed. No stated cut-off is given here; in the data, active means normalized growth mostly below about 0.91 (no sharp cut-off); inconclusive means no clear call, values can overlap the other calls; inactive means mostly above about 0.92. The list shows a part of the results.

Assay: chemical genetic growth profiling, strain panel (AID 1159580);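 further: tested at 20 µM; growth read once vehicle control cultures reached saturation at 30 °C; 1 = growth at the plate median or of vehicle wells; lower values mean less growth of the strain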
Settings: S. cerevisiae deletion strains, growth OD

Measured: normalized growth

CC(C)=CCC/C(C)=C/CO
inactive: locus YAL013W, strain DEP1, active compounds read low 1.01 | locus YAL021C, strain ccr4, active compounds read low 1.02 | locus YAL026C, strain drs2, active compounds read low 0.98 | locus YAL030W, strain snc1, active compounds read low 0.995 | locus YBL061C, strain skt5, active compounds read low 0.986 | locus YBR009C, strain hhf1, active compounds read low 1.01 | locus YBR021W, strain FUR4, active compounds read low 1 | locus YBR023C, strain chs3, active compounds read low 1 | locus YBR171W, strain sec66, active compounds read low 0.973 | locus YBR229C, strain ROT2, active compounds read low 1.02 | locus YBR231C, strain swc5, active compounds read low 1.02 | locus YBR279W, strain paf1, active compounds read low 1.01 | locus YCL011C, strain gbp2, active compounds read low 0.972 | locus YCL016C, strain dcc1, active compounds read low 1.02 | locus YCL029C, strain bik1, active compounds read low 0.988 | locus YCL069W, strain vba3, active compounds read low 0.986 | locus YCR088W, strain abp1, active compounds read low 0.976 | locus YDL005C, strain med2, active compounds read low 0.979 | locus YDL035C, strain GPR1, active compounds read low 1.01 | locus YDL040C, strain nat1, active compounds read low 0.977 | locus YDL074C, strain BRE1, active compounds read low 0.994 | locus YDL101C, strain DUN1, active compounds read low 1.01 | locus YDL134C, strain PPH21, active compounds read low 1.02 | locus YDL185W, strain tfp1, active compounds read low 0.985 | locus YDL192W, strain arf1, active compounds read low 1 | locus YDR001C, strain nth1, active compounds read low 0.992 | locus YDR069C, strain doa4, active compounds read low 0.984 | locus YDR101C, strain arx1, active compounds read low 0.978 | locus YDR137W, strain rgp1, active compounds read low 0.982 | locus YDR150W, strain NUM1, active compounds read low 1.01 | locus YDR159W, strain sac3, active compounds read low 0.937 | locus YDR162C, strain NBP2, active compounds read low 1.01 | locus YDR195W, strain ref2 0.968 | locus YDR297W, strain sur2, active compounds read low 0.987 | locus YDR318W, strain mcm21, active compounds read low 0.995 | locus YDR334W, strain swr1, active compounds read low 0.99 | locus YDR335W, strain msn5, active compounds read low 0.987 | locus YDR388W, active compounds read low 0.987 | locus YDR392W, strain spt3, active compounds read low 0.929 | locus YDR502C, strain sam2, active compounds read low 0.989 | locus YEL003W, strain gim4, active compounds read low 0.986 | locus YEL037C, strain rad23, active compounds read low 0.978 | locus YEL061C, strain CIN8 (second series), active compounds read low 0.975 | locus YEL061C, strain CIN8, active compounds read low 1.01 | locus YER015W, strain faa2, active compounds read low 0.982 | locus YER016W, strain bim1, active compounds read low 0.98 | locus YER110C, active compounds read low 0.985 | locus YER111C, strain swi4, active compounds read low 0.988 | locus YER155C, strain BEM2 (second series), active compounds read low 1.02 | locus YER155C, strain BEM2, active compounds read low 1.01 | locus YER167W, strain BCK2, active compounds read low 1.01 | locus YFR010W, strain ubp6, active compounds read low 0.978 | locus YGL078C, strain dbp3, active compounds read low 0.984 | locus YGL086W, strain mad1, active compounds read low 0.992 | locus YGL167C, strain pmr1, active compounds read low 0.986 | locus YGL173C, strain kem1, active compounds read low 0.958 | locus YGL227W, strain vid30, active compounds read low 0.981 | locus YGL240W, strain doc1, active compounds read low 0.967 | locus YGL248W, strain PDE1, active compounds read low 1.03 | locus YGL253W, strain hxk2, active compounds read low 0.961 | locus YGR078C, strain PAC10, active compounds read low 1 | locus YGR135W, strain pre9, active compounds read low 0.988 | locus YGR229C, strain SMI1, active compounds read low 0.998 | locus YGR252W, strain gcn5, active compounds read low 1.03 | locus YHR013C, strain ard1, active compounds read low 1 | locus YHR027C, strain rpn1, active compounds read low 0.977 | locus YHR030C, strain SLT2, active compounds read low 1.01 | locus YHR079C, strain IRE1 (second series), active compounds read low 0.993 | locus YHR079C, strain IRE1, active compounds read low 0.994 | locus YHR094C, strain hxt1, active compounds read low 0.995 | locus YHR129C, strain ARP1, active compounds read low 1.01 | locus YHR142W, strain chs7, active compounds read low 0.998 | locus YHR200W, strain rpn10, active compounds read low 1 | locus YIL066C, strain RNR3, active compounds read low 1.01 | locus YIL073C, strain SPO22, active compounds read low 0.989 | locus YIL125W, strain kgd1, active compounds read low 1 | locus YIR030C, strain dcg1, active compounds read low 0.993 | locus YJL092W, strain hpr5, active compounds read low 0.985 | locus YJL095W, strain BCK1 (second series), active compounds read low 0.982 | locus YJL095W, strain BCK1, active compounds read low 1 and 0.989 | locus YJL115W, strain asf1, active compounds read low 0.993 | locus YJL129C, strain trk1, active compounds read low 0.981 | locus YJL134W, strain LCB3, active compounds read low 1.01 | locus YJL154C, strain vps35, active compounds read low 0.988 | locus YJL164C, strain tpk1, active compounds read low 1.02 | locus YJL166W, strain qcr8, active compounds read low 1.01 | locus YJL168C, strain set2, active compounds read low 0.992 | locus YJL187C, strain SWE1 (second series), active compounds read low 1.01 | locus YJL187C, strain SWE1, active compounds read low 0.993 | locus YJR043C, strain POL32, active compounds read low 0.986 | locus YJR066W, strain TOR1, active compounds read low 0.994
